Screening results as filed in PubChem.
This is a sample that favours compounds with a hit; in the whole collection about 5.4% have one here.
aDG glyco up: increases alpha dystroglycan glycosylation. 0.22% of 360,000 active. Pro5-aDG cells, alpha-DG glycosylation AlphaScreen (IIH6); 0% Pro5, 100% B10-LARGE cell signal. AID 624168. activation, % at 10 µM;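 active = activation of at least 8% versus controls, or a plate z-score of at least 8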;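 also: Pro5 are CHO cells carrying HIG-tagged alpha-DG that lacks glycosylation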
PHOSPHO1 inh: blocks human PHOSPHO1 phosphatase activity; Q8TCT1; recombinant PHOSPHO1, absorbance phosphatase assay; inhibition, % at 13.3 µM; 1.1% of 290,000 active; AID 1565; in the data active = inhibition above about 60%
APOBEC3A inh: human APOBEC3A DNA deaminase inhibition; recombinant A3A, FAM/TAMRA ssDNA deamination fluorescence; inhibition, % at 20 µM; 0.41% of 330,000 active; AID 493011;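 active = at least 40% inhibition at 20 µM here, with at most 30% in a related deaminase screen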;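 also: plate controls were A3A with DMSO for no effect and wells lacking A3A enzyme for full effect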
Target sequence (P31941 whole entry, looked up): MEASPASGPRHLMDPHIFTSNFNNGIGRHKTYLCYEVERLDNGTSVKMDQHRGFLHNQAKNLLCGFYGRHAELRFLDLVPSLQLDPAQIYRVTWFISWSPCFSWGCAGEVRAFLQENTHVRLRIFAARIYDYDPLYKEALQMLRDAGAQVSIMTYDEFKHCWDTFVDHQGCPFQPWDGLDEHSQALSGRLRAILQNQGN
A3G deaminase: blocks human APOBEC3G single-stranded DNA deamination. recombinant A3G, ssDNA deamination FAM/TAMRA fluorescence. 0.28% of 330,000 active. inhibition, % at 20 µM. Q9HC16;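 active = inhibition of at least 40% at 20 µM, with no more than 30% in the related APOBEC3A deaminase screen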;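 also: plate controls were DMSO wells with A3G for no effect and wells lacking A3G enzyme for full effect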
ALR inh: blocks human ALR sulfhydryl oxidase activity | P55789 | purified ALR, DTT oxidation, H2O2 HRP-luminol luminescence | inhibition, % (no concentration beside the values) | 3.8% of 290,000 active | AID 485317;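 active = mean replicate inhibition above about 79%, with every replicate also reaching it, limit read from the data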
Target sequence (P55789 whole entry, looked up): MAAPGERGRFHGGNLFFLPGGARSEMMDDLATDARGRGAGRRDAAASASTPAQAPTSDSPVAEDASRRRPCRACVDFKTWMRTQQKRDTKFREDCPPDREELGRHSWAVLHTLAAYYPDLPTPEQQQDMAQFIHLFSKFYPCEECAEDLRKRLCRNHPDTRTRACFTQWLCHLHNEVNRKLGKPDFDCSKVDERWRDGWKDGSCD
rCAG RNA binder: molecules binding r(CAG) RNA repeats. r(CAG) RNA repeat, TO-PRO-1 dye displacement fluorescence. inhibition, % at 3 µM. 1.3% of 370,000 active. AID 651821;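 active = inhibition above the plate cutoff, the mean of all test compounds on that plate plus 3 SD, cut at about 35% in these data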;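 also: 0% = DMSO alone and 100% = 100 µM mitoxantrone as full dye displacement; higher means more dye released from RNA so lower well fluorescence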
* marks the source's active call; other numbers are inactive results; ? = inconclusive; / = not tested or not shown.

SMILES	aDG glyco up	PHOSPHO1 inh	APOBEC3A inh	A3G deaminase	ALR inh	rCAG RNA binder
O=S(=O)(Nc1cccc2[nH]ncc12)c1cccs1	0	1	-2	-3	2	4
C[C@@H](CSc1ccc(Br)cc1)CN1CC[C@H](O)CCC1=O	0	/	-1	-8	-2	-8
Cc1ccccc1CN1CCCCC(NC(=O)c2cccc(F)c2)C1=O (configuration not stated)	/	/	/	/	/	1
FC(F)(F)c1ccccc1Nc1nccs1	0	95*	0	6	39	4
CCN(CCNC(=O)c1ccc(CSc2nc3ccncc3[nH]2)cc1)c1ccccc1	0	-21	-2	-6	98*	3
O=C(NCc1ccccn1)C1CCC(CNS(=O)(=O)c2cccc3nsnc23)CC1 (configuration not stated)	0	63*	-9	-5	-4	-1
Cn1nc(CC(=O)Nc2ccc3c(c2)OCCO3)c2ccccc2c1=O	6	3	0	-4	/	-2
O=C1c2cccc3c([N+](=O)[O-])ccc(c23)C(=O)N1O	0	2	30	1	90*	4
COCCCNC(=O)c1ccccc1Oc1ccccc1	0	11	-3	-8	98*	-5
COc1ccc(Oc2nc3ccccc3n(C)c2=O)cc1	0	1	1	-1	-13	2
O=C(NCCc1c[nH]c2ccccc12)OCc1cn(Cc2cccc(F)c2F)nn1	/	/	/	/	/	4
COC(=O)C1CN(C2CCCC2)CCS(=O)(=O)N1Cc1ccccc1 (configuration not stated)	/	/	/	/	/	2
Cc1cc(-c2n[nH]c(=S)n2N=Cc2cc(Br)ccc2F)n[nH]1	/	/	/	/	/	14
CC(C)CCN(C)C1CCN(C(=O)Nc2ccc(Cl)cc2)CC1	/	/	/	/	/	0
Cc1csc(=Nc2ccccc2)n1CCCN1CCCC1=O	0	18	3	-5	99*	1
O=C(NC1CCCC1)c1ccc(CSc2nc3ccncc3n2Cc2ccc(F)cc2)cc1	0	-11	4	3	99*	1
Cc1ncc(CO)c(/C=N/Nc2cccc(Cl)n2)c1O	0	22	-3	-10	86*	10
CCCCNc1c(N)n(CCC)c(=O)[nH]c1=O	0	-6	2	8	-7	-2
CCCCCCCCN1C(=O)[C@@H](CC(=O)NCc2cccc3ccccc23)C[C@@]2(C(=O)OC)C1=C[C@H](COCc1ccccc1)O[C@@H]2C	/	/	/	/	/	7
Cc1nc2c(C(=O)N3CCOCC3)cnn2c(C)c1Cc1ccc(Cl)cc1	1	41	-1	-7	98*	-7
O=C(Nc1cccc(Br)c1)C1CCCC1	0	/	-2	-5	24	-2
O=C(CSc1nc2ccc([N+](=O)[O-])cc2[nH]1)c1ccc2ccccc2c1	0	-28	4	4	-22	37*
O=C(NCCN1CCOCC1)c1ccc(CSc2nc3ccncc3n2Cc2ccc(F)cc2)cc1	0	2	-1	-5	99*	3
CC(C)(C)c1ccc(OCC(O)CSc2ncn[nH]2)cc1 (configuration not stated)	0	80*	-3	-12	-5	-5
O=C(Nc1ccc(F)cc1)OCc1cn(Cc2cccc(F)c2F)nn1	/	/	/	/	/	1
SMILES	aDG glyco up	PHOSPHO1 inh	APOBEC3A inh	A3G deaminase	ALR inh	rCAG RNA binder
CCOC(=O)Cc1nc(N2CCN(Cc3cccc4c3OCO4)CC2)c2c(C)c(C(=O)OCC)sc2n1	/	/	/	/	/	5
N#Cc1ccc(/C=C2\CC3(OC(=O)C4CCCCC4)CCCN2C3)cc1 (configuration not stated)	/	/	/	/	/	4
CCN(CCNC(=O)CN(C)S(=O)(=O)c1cccc2nsnc12)c1ccccc1	0	64*	-6	-3	98*	1
COc1ccc(N2CCN(CC(=O)Nc3cccc(S(=O)(=O)N4CCOCC4)c3)CC2)cc1	0	3	-4	-6	78*	-3
O=C(CN1CCN(S(=O)(=O)c2ccc3ccccc3c2)CC1)Nc1ccc(N2CCOCC2)cc1	0	-18	1	-2	/	-1
CCCn1c(SCC(=O)c2cc(C)c(C)cc2C)n[nH]c1=O	0	97*	0	-1	?	-1
CSc1sc(-c2ccnc(=S)[nH]2)c(-c2ccccc2)c1C#N	0	20	-2	-4	96*	3
CCCCNC(=O)CS(=O)Cc1nc(-c2ccc(C)cc2)oc1C (configuration not stated)	0	-4	-5	-4	99*	1
COc1cc(CNn2c(C)n[nH]c2=S)cc(Cl)c1OCc1ccccc1	0	84*	-4	-8	56	8
O=C1COc2ccc(C(=O)/C=C/c3ccccc3)cc2N1	3	14	-4	-8	97*	3
CCCN(CCC)CCNC(=O)CS(=O)Cc1nc(-c2ccc(C)cc2)oc1C (configuration not stated)	0	48	-3	-11	98*	-10
CCC(=O)N(C)CCc1cc2c(c(OC)c1/C=N/NC(=O)[C@H]1C[C@@H]1c1ccccc1)OCO2	0	20	2	-11	/	-7
Cc1ccccc1C(=O)N[C@H](C(=O)N1CCC[C@H]1C(=O)NCCc1ccccc1Cl)c1ccccc1	/	/	/	/	/	0
Cc1cn(CCC(=O)Nc2ccc(N3CCOCC3)cc2)c2ccccc12	0	45	-5	-5	82*	-2
CCN(CC)c1ccc(/C=N/NC(=O)Nc2nonc2N)cc1	0	7	-3	-5	99*	2
Cc1ccc(S(=O)(=O)N(C)[C@H]2C[C@H]3c4cc(-c5ccc6c(c5)OCO6)ccc4CCN3C[C@H]2[C@H](C)O)cc1	/	/	/	/	/	9
CCN1CCN(C(=O)Nc2ccc(Cc3ccc(NC(=O)N4CCN(CC)CC4)cc3)cc2)CC1	0	24	-5	-2	99*	-9
COC(=O)[C@]12C[C@H](CC(=O)NCc3ccccc3)C(=O)N(Cc3ccc4c(c3)OCO4)C1=C[C@H](COCc1ccccc1)O[C@@H]2C	/	/	/	/	/	7
CN1c2ccccc2N(C)C1(C)c1cccc2ccccc12	0	12	1	1	13	4
CC(C)(C)NC(=O)C(c1cccc2ccccc12)n1c(=O)c(-c2ccccc2)nc2ccccc21 (configuration not stated)	-1	/	/	/	/	4
Oc1cccc(NC(=S)N=Nc2c(O)[nH]c3ccccc23)c1	0	-3	3	-3	99*	13
O=C(Nc1nnc([C@@H]2O[C@H](CO)[C@@H](O)[C@H]2O)s1)Nc1ccccc1C(F)(F)F	1	/	/	/	/	1
COCCNc1nc(NCCOC)c2sc(-c3ccccc3)cc2n1	1	/	/	/	/	1
Cc1cc(C(=O)CCl)c(C)n1CCc1ccccc1	/	53	-3	-9	96*	1
CCc1cc(C(=O)c2ccccc2OC)c(N)s1	0	-3	-6	-5	93*	7
